Pf growth 48h – inhibits P. falciparum growth in the first generation, 48 h; hit rate 5.9% among 310,000; Potency, µM (titrated, usually from 28.7 µM), for the others: at the highest dose activity change, negative = inhibition, actives largely listed as inhibitors; AID 504832; P. falciparum luciferase growth in erythrocytes, 48 h; also: % is scaled to controls: 0 for no effect and ±100 for the full control effect
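Erythrocytes infected with P. falciparum carrying an integrated firefly luciferase reporter (2% hematocrit, 0.1% parasitemia final) were exposed to compounds in RPMI 1640 with 0.5% Albumax at 37 C, 5% CO2. Growth inhibition was scored as reduced luminescence.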
SARS PLP yeast – SARS-CoV PLP inhibition in yeast; hit rate 0.19% among 330,000; AID 485353; S. cerevisiae expressing SARS-CoV PLpro, growth rescue; Potency, µM (top dose mostly 32.9 µM), without a hit: at the top dose activity, positive = growth rescue, hits mostly activators; calls by dose curve; also: 0% is about no effect; nearly all actives have a fitted effect of over 55% in size
Pf growth 96h – P. falciparum growth inhibition at 96 hours; P. falciparum luciferase reporter growth, 96 h; AID 504834; Potency, µM (series often up to 28.7 µM), inactives show at the top dose activity change, negative = inhibition, hits mostly inhibitors; hit rate 6.9% among 320,000; also: % is scaled to controls: 0 for no effect and ±100 for the full control effect
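Delayed-death screen, second-generation endpoint: infected erythrocytes, 2% hematocrit, 0.05% parasitemia final; 96 hours at 37 C, 5% CO2; luciferase detection reagent; luminescence decrease equals reduced growth.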
AmpC inh no detg – AmpC beta-lactamase inhibition without detergent; AmpC nitrocefin hydrolysis, absorbance 480 nm, 0.0001% Triton; Potency, µM (doses to about 57.1 µM), without a hit: top-dose activity change, negative = inhibition, most hits filed as inhibitors; hit rate 0.52% among 330,000; P00811;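 also: plate controls were no compound for no effect and no enzyme for full effect; nearly all actives have a fitted effect of over 20% in size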
Target sequence (P00811 whole entry, looked up): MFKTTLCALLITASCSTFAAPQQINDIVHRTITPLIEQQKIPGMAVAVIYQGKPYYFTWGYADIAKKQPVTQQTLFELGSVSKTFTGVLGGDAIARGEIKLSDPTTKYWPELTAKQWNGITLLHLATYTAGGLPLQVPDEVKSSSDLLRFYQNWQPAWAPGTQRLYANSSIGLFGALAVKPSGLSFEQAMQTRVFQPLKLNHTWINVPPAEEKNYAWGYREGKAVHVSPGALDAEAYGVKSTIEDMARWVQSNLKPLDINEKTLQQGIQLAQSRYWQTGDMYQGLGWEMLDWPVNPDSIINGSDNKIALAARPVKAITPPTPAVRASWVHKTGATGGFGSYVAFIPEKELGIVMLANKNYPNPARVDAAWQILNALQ
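AmpC (5.3 nM in the dispensed reagent) in 20 mM phosphate pH 7.0 with 0.01% (detergent screen) or 0.0001% Triton X-100 was preincubated with compounds for 15 min at room temperature. Nitrocefin was then added from an 800 uM solution, and hydrolysis was followed at 480 nm.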
Sm TGR inh – blocks Schistosoma mansoni thioredoxin glutathione reductase; purified TGR, DTNB reduction, TNB absorbance 405 nm; Potency, µM (titrated, usually from 114 µM), for inactives: at the top dose activity change, negative = inhibition, actives largely listed as inhibitors; hit rate 3% among 360,000; also: % is scaled to controls: 0 for no effect and ±100 for the full control effect; nearly all actives have a fitted effect of over 60% in size
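First, TGR (20 nM dispensed) and NADPH were mixed with compound. Second, a 15 min room-temperature incubation followed. Third, further NADPH and then DTNB were added to start the reaction. Finally, TNB absorbance was monitored kinetically.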
AmpC detergent – AmpC beta-lactamase inhibition with detergent present. P00811. AmpC hydrolysis of nitrocefin, absorbance 480 nm, 0.01% Triton. Potency, µM (titrated, usually from 114 µM), without a hit: at the top dose activity change, negative = inhibition, hits mostly inhibitors. hit rate 0.041% among 370,000. AID 485294;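 also: 0% = no-compound wells and -100% = no-enzyme wells; nearly all actives have a fitted effect of over 25% in size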
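20 mM phosphate pH 7.0 + 0.01% (detergent screen) or 0.0001% Triton X-100; 5.3 nM AmpC reagent; cpd preinc 15 min RT; nitrocefin (800 uM stock) to start; A480 q20 s × 4 min; Activity was normalised to no-enzyme and no-compound control wells.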
* marks the source's active call; other numbers are inactive results; i = inactive; u = inconclusive; x = not tested or not shown; [ ] = dose if it differs, or a comment. An excerpt weighted towards active compounds, which were near 12% of everything screened. Unless noted, calls follow the shape of the dose curve; as a rule, active = well fitted curve in the direction sought with a large enough effect; inconclusive = small, poorly fitted or top-dose-only effect, or another doubt; inactive = no such curve, though single readings can be large; an effect the other way counts as inactive or inconclusive. Potency is read from the fitted curve at half-maximal effect.

SMILES	Pf growth 48h	SARS PLP yeast	Pf growth 96h	AmpC inh no detg	Sm TGR inh	AmpC detergent
Cc1cc(C)cc(NC(=O)CCn2cnc3ccccc3c2=O)c1	x	x	x	x	-10%	0%
O=C(N/N=C/c1ccccc1)c1ccc(N2CCOCC2)c([N+](=O)[O-])c1	-11%	21%	3%	u	1%	-4%
Cc1coc2c(C)c3oc(=O)c(CCC(=O)N4CCCCC4)c(C)c3cc12	x	x	x	x	1%	-3%
COc1ccc(N(CCC#N)S(=O)(=O)c2cccc3nsnc23)cc1	-13%	-12%	-11%	-1%	4%	-13%
CCOc1ccccc1NC(=O)Cn1c(=O)n(Cc2cccs2)c(=O)c2cccnc21	x	x	x	x	1%	3%
CC(NC(=S)Nc1ccccc1Cl)C(c1cccs1)N1CCCC1 (stereo unspecified)	u	-22%	12µM*	-56%	-3%	-9%
CN1CCN(S(=O)(=O)c2ccc3c(c2)NC(=O)CS3)CC1	45%	6%	u	2%	4%	-2%
Cc1ccc(-c2ccc(CCC(=O)O)n2-c2ccc(C(=O)O)cc2)cc1	20%	3%	7%	-20%	14µM*	1%
Cc1ccc2nc(/C(C#N)=C\c3cc(O)ccc3[N+](=O)[O-])[nH]c2c1	9%	-1%	33%[5.75 µM]	u	13%	-4%
CN1C(=O)C(=O)/C(=C(/O)c2ccc(Br)cc2)C1c1ccccc1F (stereo unspecified)	x	-1%	1%	-7%	-10%	-12%
FC(F)Oc1ccc(-c2csc(=Nc3cccnc3)n2CC2CCCO2)cc1 (stereo unspecified)	u	-4%	13µM*	8%	-23%	10%
COc1ccc(Nc2nc(-c3sc(N)nc3C)cs2)cc1	-77%	-2%	-26%	-16%	3%	-2%
COc1ccccc1OCCn1c(C(C)Oc2ccccc2)nc2ccccc21 (stereo unspecified)	x	x	x	x	3%	4%
c1ccc(OCc2noc(CN3CC[C@@H]4CCCC[C@H]4C3)n2)cc1	18%	-3%	13µM*	48%	6%[57.1 µM]	-4%
CCN(CC)c1ccc(NC(=O)c2nc3nc(C)cc(C(F)F)n3n2)cc1	u	u	u	3.2µM*	-4%	9%
CCCNC(=O)/C=C/c1ccc(C(C)C)cc1	u	-22%	13µM*	-28%	-2%	-11%
CCSC1=NC2(CCN(C(=O)NC3CCCCC3)CC2)N=C1c1ccc(C)c(C)c1	x	x	x	x	8%	14%
Oc1ccc(Nc2nc(-c3cccs3)cs2)cc1	34%	-3%	32%	-46%	1%	u
CC(Cc1cccc(C(F)(F)F)c1)NCCOC(=O)c1ccccc1 (stereo unspecified)	u	1%	23%	55%	-4%	u
O=C(Nc1ccccc1N1CCN(C(=O)c2ccccc2)CC1)c1ccc(Br)o1	0%	-10%	9.3µM*	22%	-10%	2%
COC(=O)c1cc(OC)c(OC)cc1NC(=S)Nc1cccc(Cl)c1	3%	-5%	13µM*	-24%	-23%	0%
CC(C)n1nnnc1SCC(=O)N1CCOCC1	5%	5%	13µM*	-12%	0%	u
O=C(Nc1ccc([N+](=O)[O-])cn1)c1cc(-c2cccc(Br)c2)nc2ccccc12	3.7µM*	2%	-2%	-6%	5%	-11%
Cc1cc(C)nc(/N=C2/NC(=O)CS2)n1	20%	9%	u	-16%	11%	-11%
CN(C)c1ccc(/C=C(\NC(=O)c2ccccc2)C(=O)NCCN2CCOCC2)cc1	10%	-4%	9.3µM*	-4%	5%	2%
Cc1ccc(-c2c(C(=O)N/N=C/c3ccc(OC(C)C)cc3)nnn2-c2nonc2N)cc1	10µM*	4%	u	-33%	-1%	1%
CCOC(=O)C1=C(C)N(c2ccccc2)C(=O)/C1=C\c1ccc(O)c(OC)c1	u	1%	u	-10%	3.2µM*	1%
N#Cc1ccccc1NC(=O)COC(=O)c1c[nH]c2ccccc12	u	-4%	2%	-17%	-1%	-15%
Cc1cc2ncn(/N=C/c3cccnc3)c2cc1C	15µM*	-6%	u	105%	3%	-5%

Screens deposited in PubChem by National Center for Advancing Translational Sciences (NCATS).
